For 37 compounds, cell viability results are on record in the supplement of paper PMC10941209.

One may read the cell viability as a read-out of living cells in per cent, often relative to untreated cells.

The assay deals with HFF. The experiment in a line: cell viability relative to DMSO control; higher = less cytotoxic. To be noted: 1 µM; 72 h. On the procedure:
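Single-dose cytotoxicity screen of the MMV Pandemic Response Box at 1 uM on human foreskin fibroblasts (HFF), 72 h at 37 C. Viability measured by MTT (OD 550 nm) and normalised to the DMSO control (% survival).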
In turn, `CN(C(=O)C1(c2ccc(Cl)cc2)CCC1)c1ccccc1` had a cell viability of 63.2%. The result for `Nc1ccc2oc(=O)ccc2c1I` reads 69.6%; that for `Oc1cccc(C(Nc2nccs2)c2ccc3cccnc3c2O)c1` (configuration not stated), 72%. The result for `OB1OCc2c1ccc(Cl)c2F` reads 68.5%. In turn, `Nc1cccc(-c2nc(N)nc(NC3Cc4ccccc4C3)n2)c1` had a cell viability of 68.2%.

`O=C1NC(=S)N/C1=C\c1cc(Br)cc(Br)c1O` had a cell viability of 72.6%. As for `COc1ccc(NC(=O)c2cc3ccccn3n2)cc1`, the cell viability worked out at 62.2%. As for `Cc1cc(C)n(O)c(=O)c1`, the figure is 68.5%; as for `CCCNc1ccc(S(=O)(=O)Nc2cc(C)on2)cc1`, 69.3%; as for `c1cnc(NCc2ccc(CNc3ncccn3)cc2)nc1`, 67.2%.

As for `O=C(Nc1ccc(F)cc1)c1nn(-c2ccccc2)c(=O)cc1Cl`, the cell viability is 71%. The result for `CCCCOC(=O)Nc1cc2nc(C3CCCCC3)[nH]c2cc1N(CC)CC` reads 72.1%; that for `C=C(C)n1c(=O)n(Cc2ccccc2C)c2ccccc21`, 63%. As for `CSc1ccc2c(c1)C(N1CCN(C)CC1)Cc1ccccc1S2` (configuration not stated), the figure is 65%; as for `CC1(C)CC(NC(=O)C(=O)Nc2ccc(Cl)cc2)CC(C)(C)N1`, 69.1%; as for `CCCCCCCCC(CP(=O)(O)C(C)N)C(=O)O` (configuration not stated), 61.8%. The result for `CCOC(=O)Nc1cc(NC(C)CC(C)CN(CC)CC)c2nc(-c3ccccc3)c(-c3ccccc3)nc2n1` (configuration not stated) reads 78.5%; that for `C[C@H]1[C@@H](c2cccc(C(F)(F)F)c2)OC(=O)N1C(=O)NCc1cncc2ccccc12`, 70%; that for `N[C@H]1CCC[C@H]1C(=O)O`, 70.6%. Regarding `CC(C)=CCC/C(C)=C/CNCCNC1C2CC3CC(C2)CC1C3` (configuration not stated), the cell viability stood at 80.2%. The result for `Clc1cc2nc(C3CCNCC3)n(Cc3ccc(CNCCc4c[nH]cn4)cc3)c2cc1Cl` reads 65.3%; that for `Cc1c(OCC(F)(F)F)ccnc1C[S+]([O-])c1nc2ccccc2[nH]1` (configuration not stated), 66.4%; that for `CC1CCc2c(N3CCC(O)CC3)c(F)cc3c(=O)c(C(=O)O)cn1c23` (configuration not stated), 59.7%. `CCOc1ccc(C(=O)NCCc2ccccc2)cc1`: the cell viability worked out at 63.9%. The result for `O=C(c1nc2c(C(F)(F)F)cc(C3CC3)cn2c1Cl)N1CCN([C@H]2CC[C@H](O)CC2)C(=O)C1` reads 61.7%; that for `O=C(Nc1nnc(-c2ccc(Cl)cc2)o1)c1ccc(F)cc1`, 65.9%; that for `CCc1cc(CCCOc2c(C)cc(-c3noc(C(F)(F)F)n3)cc2C)on1`, 69.3%.

Turning to `O=C(Nc1ccccc1)N(Cc1cc(Br)ccc1O)c1ccc(F)cc1`, the cell viability is 67.1%. The result for `Nc1nc2c(ncn2/C=C2/CC2(CO)CO)c(=O)[nH]1` reads 63.8%. With `CCN(CC)S(=O)(=O)c1ccc(Cl)c(C(=O)Nc2sc3c(c2C#N)CCCC3)c1`, the cell viability amounted to 60.2%. As for `NC(=O)c1cnc2ccc(S(=O)(=O)c3ccccc3)cc2c1Nc1ccc(O)cc1`, the figure is 59.5%; as for `O=C(O)c1ccc(-c2ccc(O[C@H]3O[C@H](CO)[C@@H](O)[C@H](O)[C@@H]3O)cc2)cc1`, 63.9%. `O=C(Cn1cnc2ccccc2c1=O)Nc1ccccc1` showed a cell viability of 62.8%. The result for `COc1ccc(OCc2ccc(COc3c(Cl)cccc3Cl)cc2)c(Cl)c1` reads 60.4%; that for `Cc1nc(-c2ccc(C3N(C)c4ccc(F)cc4C(=O)N3c3ccccc3)s2)cs1` (configuration not stated), 65.2%. As for `CC(C)C(=O)N[C@H]1[C@H]([C@H](O)[C@H](O)CO)OC(C(=O)O)=C[C@@H]1N=[N+]=[N-]`, the figure is 56.6%. The result for `CC1(C)Cc2c(C#N)c(SCCc3ccccc3)nc(N3CCOCC3)c2CO1` reads 81.4%.
